# Source: PubChem BioAssay AID540253 (National Center for Advancing Translational Sciences (NCATS), 2011)
# Out of some 340,000 compounds screened, about 240 (0.071%) were called active. Calls come from the whole dose curve. This excerpt belongs to a sample that is enriched for actives.
# Biological target: Snurportin-1 (Homo sapiens) + GTP-binding nuclear protein Ran (Homo sapiens) + Importin subunit beta-1 (Homo sapiens) (UniProt O95149+P62826+Q14974)
# Assay: qHTS Assay for Inhibitors of RanGTP induced Rango (Ran-regulated importin-beta cargo) - Importin beta complex dissociation; note: nearly all actives have a fitted effect of over 45% in size; for activity change, negative = inhibition: % of control where 0% means no effect
# Details: Biochemical FRET Rango-importin beta; series mostly up to 46.1 µM; activity change, negative = inhibition: at the top concentration
# Description: NIH Molecular Libraries Probe Production Centers Network [MLPCN] NIH Chemical Genomics Center [NCGC] MLPCN Grant: R03 MH090808-01A1 Assay Submitter (PI): Petr Kalab NCGC Assay Overview: The small GTPase Ran regulates transport of macromolecules between the nucleus and the cytoplasm (nuclear transport) and has important functions in mitotic spindle assembly, nuclear envelope (NE) formation and nuclear pore complex (NPC) assembly. RanGTP gradient is thought to promote spindle assembly by providing a spatial clue to microtubule nucleation and Aurora A activation. Because the localized release and binding of importin alpha cargos relays this spatial clue to SAFs, inhibitors of the Rango - importin beta complex can then be used in further understanding their role in cell cycle specifically in mitosis progression. […] Activation of Aurora A has been linked to different types of cancer and a number of Aurora kinase inhibitors are being developed as potential canter therapeutics; therefore, identified inhibitors of this complex could be developed into potential anti-mitotic probes for cancer treatment. Purified recombinant proteins Rango - importin beta and RanGTP-RCC1 stock premixes were provided by the assay submitter. The assay used a fluorescence resonance energy transfer (FRET) Rango biosensor that contains the IBB of human snurportin 1 flanked by yellow fluorescent protein (EYFP) at the amino terminus and cerulean CFP10 at the carboxy terminus. […] RanGTP binding to the complex (in the presence of RCC1) releases the Rango from the complex. The flexibility of the IBB in the freed Rango allows the donor - acceptor fluorophores to interact, resulting in a high FRET signal. Inhibitors will therefore be identified based on the ability to interfere with the FRET signal increase. DMSO treated and no RanGTP-RCC1 (buffer only) wells were used as negative and positive controls respectively. FRET readings were obtained at two time points. FRET reading prior to importin beta addition (pre-read) were used flag potential compound interference; FRET reading after importin beta addition (post-read) were used to identify inhibitors.
# NCGC Assay Protocol Summary: Two and a half uL/well of Rango- importin beta premix solution (0.1 uM Rango, 0.25 uM importin beta, 1x PBS, 1mM DTT, 0.02% Tween-20, 0.1% BSA final concentrations) was dispensed into 1536-well assay plates (Greiner, solid black medium-binding plates) with Aurora Discovery BioRAPTR Flying Reagent Dispenser (FRD; Beckton-Dickenson). Compound solution (23 nL) was transferred to the assay plate using Kalypsys pin tool equipped with a 1536-pin tool and incubated at room temperature for 5 min followed by a FRET pre-read using the PerkinElmer Envision plate reader. Two and a half uL/well of RanGTP-RCC1 premix solution (0.6 uM Ran, 2mM GTP, 0.2 uM RCC1, 1x PBS, 1mM DTT, 0.02% Tween-20, 0.1% BSA final concentrations) were then added and incubated at room temperature giving a final reaction volume of 5uL. After 45min FRET post-read was obtained via the Envision plate reader using the same optics and settings as the pre-read (CFP/YFP optimized dual optical module D450/D505; excitation mirror CFP 430/24 nm; and emission filters CFP 486/10 nm and YFP 530/10 nm).
# Potency is the fitted concentration of half-maximal effect.
Structure (SMILES),"activity change, negative = inhibition",Potency
CC1CCCN(C(=O)Cn2c(=O)oc3cc(S(=O)(=O)N4CCCCC4C)ccc32)C1 (stereo unspecified),-5.13% (inactive),–
CCC1([N+](=O)[O-])COC(c2ccc(C(C)C)cc2)OC1 (stereo unspecified),4.48% (inactive),–
CC(C)Sc1nc(N)nc2c1ncn2C1OC(CO)C(O)C1O (stereo unspecified),0.224% (inactive),–
Cc1ccc(-c2csc(C(C#N)=C(O)CN3CCN(C(=O)c4ccco4)CC3)n2)cc1,2.16% (inactive),–
COC1=NC2=NCCN2C(OC)=N1,0.279% (inactive),–
CC(C)(C)C(=O)Nc1cccc(-c2ccc[nH]2)n1,-8.04% (inactive),–
CN(C(=O)c1cccc(NC(=O)Cc2cccc(NC(=O)C3CCCN(C(=O)C4CC4)C3)c2)c1)C1CCC1 (stereo unspecified),9.2% (inactive),–
CN(C(=O)c1cccc(NC(=O)Cc2ccc(NC(=O)C3CCCN(C(=O)C4CC4)C3)cc2)c1)C1CC1 (stereo unspecified),-9.52% (inactive),–
CC1CN(Cc2ccco2)C(=S)N(c2ccccc2)C1=O (stereo unspecified),0.667% (inactive),–
COc1ccccc1C(=O)c1ccccc1C(=O)c1ccccc1,6.28% (inactive),–
COC[C@@H]1NS(=O)(=O)c2ccc(Br)cc2O[C@H]1c1ccccc1,6.09% (inactive),–
COc1ccc2oc(N)nc2c1,-10.7% (inactive),–
Cc1ccc(/C=C/C(=O)Nc2ccc([N+](=O)[O-])c(NC(=O)/C=C/c3ccc(C)o3)c2)o1,4.02% (inactive),–
C[C@@H]1ON(C)[C@H]2C[C@H]3c4cc(N5CCN(C)CC5)ccc4CCN3C(=O)[C@@H]12,-18.3% (inactive),–
O=C(CC1CCCCC1)NCc1ccco1,-9.28% (inactive),–
O=C(c1cccc(S(=O)(=O)N2CCCCCC2)c1)N1CCN(Cc2ccccc2)CC1,0.329% (inactive),–
Cn1c(=S)sc2ccc3ccccc3c21,-3.6% (inactive),–
CCc1ccc(C(=O)C(C)OC(=O)CN2C(=O)NC3(CCCC3)C2=O)cc1 (stereo unspecified),9.43% (inactive),–
CC(=O)OCC(=O)C1(O)CCC2C3CC(C)C4=CC(=O)CCC4(C)C3C(O)CC21C (stereo unspecified),-18.3% (inactive),–
Cc1onc(-c2c(F)cccc2Cl)c1C(=O)Nc1cccc(S(=O)(=O)N2CCCCC2)c1,4.01% (inactive),–
CCOC(=O)N(Cc1ccccc1)C1CC1,-14.1% (inactive),–
COc1cc2c(cc1OC)C(/C=C/c1ccco1)=NCC2,–,8.2 µM [inconclusive] (active)

Structure (SMILES),"activity change, negative = inhibition",Potency
NC(=S)NN=C1CCCC(C(F)(F)F)C1 (stereo unspecified),-1.47% (inactive),–
CCc1nnc(NC(=O)c2cc(S(=O)(=O)N3CCN(CC)CC3)ccc2Cl)s1,-2.92% (inactive),–
O=C(NNC(=O)c1ccccc1O)c1ccccc1O,0.604% (inactive),–
COc1ccccc1N(CC(=O)Nc1c(C)n(C)n(-c2ccccc2)c1=O)S(=O)(=O)c1ccccc1,15.2% (inactive),–
Cc1cccc(NS(=O)(=O)c2ccc([N+](=O)[O-])cc2)n1,-2.17% (inactive),–
Cc1nc(N)nc(Cl)c1CCC1OCCO1,18.9% (inactive),–
COc1ccc2c(c1)C(=O)CC(c1ccccc1)O2 (stereo unspecified),-4% (inactive),–
CCOC(=O)C(CO)NC(=O)C1(NC(C)=O)CCCC1 (stereo unspecified),-19% (inactive),–
Cc1nc2ccc(N)nc2nc1C,-10.7% (inactive),–
CC(C)c1cc(N=O)cc(C(C)C)c1O,16.3% (inactive),–
Nc1ccc2c(c1)C(O)c1ccc(Cl)cc1-2 (stereo unspecified),12% (inactive),–
CCCCN(C(=O)CSCc1ccc(C)cc1)c1c(N)n(Cc2ccccc2)c(=O)[nH]c1=O,-5.98% (inactive),–
CCC(=O)N1CCc2cc(Br)c(S(=O)(=O)NCCN3CCCCC3CC)cc21 (stereo unspecified),-5.08% (inactive),–
Cn1c(-c2ccc(C(=O)c3ccccc3)s2)nc2ccccc21,–,8.2 µM [inconclusive] (active)
CCCC(O)(c1ccccc1)C(c1ccccc1)c1ccccn1 (stereo unspecified),4.52% (inactive),–
Nc1ncnc2c1cnn2C1CC(O)C(CO)O1 (stereo unspecified),0.102% (inactive),–
COC1=CC(=O)OC(C)(c2ccccc2)C1 (stereo unspecified),-0.43% (inactive),–
COc1ccc(CCNC(=O)c2ccc(NC(=O)CC3SC(N4CCCCC4)=NC3=O)cc2)cc1OC (stereo unspecified),19.5% (inactive),–
CN(CCc1ccccc1)C(=O)c1cccc(NC(=O)Cc2cccc(NC(=O)C3CCCN(C(=O)CCc4ccccc4)C3)c2)c1 (stereo unspecified),-6.42% (inactive),–
CC(=O)CSc1nc(CCc2ccccc2)c(C#N)c(=O)[nH]1,-1.86% (inactive),–
Cc1nc(N)nc(SCc2ccc([N+](=O)[O-])cc2)c1N,-1.08% (inactive),–
CCCN(CCC)S(=O)(=O)c1cc2c(cc1Br)CCN2C(=O)CC,-8.15% (inactive),–

Structure (SMILES),"activity change, negative = inhibition",Potency
O=c1oc2ccccc2c(=O)c2ccccc12,-1.68% (inactive),–
COc1cccc2c1C(=O)c1c(O)c3c(c(O)c1C2=O)CC(O)(C(C)=NNC(=O)c1ccc(Cl)c(Cl)c1)CC3OC1CC(N)C(O)C(C)O1 (stereo unspecified),8.77% (inactive),–
O=C(OCCOc1ccccc1Cl)c1cc(S(=O)(=O)N2CCCCC2)ccc1N1CCOCC1,-8.97% (inactive),–
O=C1CC(C(=O)O)NC(=S)N1 (stereo unspecified),-1.44% (inactive),–
CSCCC(NS(=O)(=O)c1ccc(C)cc1)C(=O)N(C)CC(=O)Nc1ccccc1Br (stereo unspecified),-5.32% (inactive),–
O=C1C(=O)N(c2ccccc2)C(c2ccccc2)C1c1ccccc1 (stereo unspecified),-1.36% (inactive),–
O=C1CC[C@@H]2CC3(C[C@@H]4CCN1[C@H]24)Nc1cc([N+](=O)[O-])ccc1NC3=NC1CCCCC1 (stereo partly specified),-11.5% (inactive),–
CN(C(=O)c1cccc(NC(=O)Cc2ccc(NC(=O)C3CCCN(C(=O)C4CCCC4)C3)cc2)c1)C1CCC1 (stereo unspecified),4.82% (inactive),–
CCN(CC)S(=O)(=O)c1cccc(NC(=O)c2ccc(S(=O)(=O)N3CCCC3)cc2)c1,-1.05% (inactive),–
Nc1cc2c(cc1Br)-c1ccc(F)cc1C2=O,-2.67% (inactive),–
COc1cc2c(cc1OC)C1C(=O)c3cc(OS(C)(=O)=O)c(OC)cc3C1N(C)C2=O (stereo unspecified),15.9% (inactive),–
CN1CCC(N(C)C(=O)c2ccc(Cl)c(S(=O)(=O)Nc3ccc(Cl)cc3)c2)CC1,8.88% (inactive),–
CCC(C)C1(C2CCCC2)NC(=O)NC1=O (stereo unspecified),-4.04% (inactive),–
Cc1cc(OCCCC(=O)Nc2cc(S(=O)(=O)N3CCOCC3)ccc2N2CCOCC2)ccc1Cl,0.551% (inactive),–
COC(=O)Cc1c(-c2[nH]c3ccccc3c2CC(=O)OC)[nH]c2ccccc12,-26.3% (inactive),–
CN(C)CCNC(=O)c1ccc(Cl)c2cc3ccccc3nc12,-25.3% (inactive),–
O=[N+]([O-])c1cccc(C=NN=Cc2ccccc2O)c1,12.1% (inactive),–
CC(C)=CCc1ccc(O)c(=O)cc1C(C)C,-24.9% (inactive),–
O=C(Cc1ccc(NC(=O)C2CCCN(C(=O)C3CCCCC3)C2)cc1)Nc1cccc(C(=O)N2CCCCC2)c1 (stereo unspecified),-0.0587% (inactive),–
O=C(NN=Cc1ccccc1O)NN=Cc1ccccc1O,25.5% (inactive),–
Cn1cc(C2OC(=O)c3ccccc32)c2ccccc21 (stereo unspecified),-1.39% (inactive),–
CC(C)(C)c1nnc2sc(SCC(O)=C(C#N)c3nc4ccccc4[nH]3)nn2c1=O,-17.3% (inactive),–
